An excerpt weighted towards active compounds, which were near 7.4% of everything screened.
NPC1 promoter act: activates the NPC1 promoter; Huh7 NPC1 promoter luciferase reporter, 24 h; Potency, µM (top dose mostly 9.22 µM), for the others: at the highest dose activation, actives largely listed as activators; 320,000 compounds, 2.4% hits; note: % of control where 0% means no effect; nearly all actives have a fitted effect of over 60% in size
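In 1536-well qHTS, Huh7 cells harboring an NPC1 promoter–luciferase construct received compound for 24 h; activation was quantified by luminescence following luciferase reagent addition.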
FLuc counter: inhibits or activates purified firefly luciferase, miR-21 counter-screen; P08659; purified FLuc, Km substrates, luminescence inhibition; Potency, µM (top dose mostly 57.5 µM), for the others: at the highest dose activity change, negative = inhibition, actives largely listed as inhibitors; 360,000 compounds, 6.9% hits; AID 588342;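 note: plate controls were vehicle for no effect and reference inhibitor for full effect; nearly all actives have a fitted effect of over 55% in size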
Target sequence (P08659 whole entry, looked up): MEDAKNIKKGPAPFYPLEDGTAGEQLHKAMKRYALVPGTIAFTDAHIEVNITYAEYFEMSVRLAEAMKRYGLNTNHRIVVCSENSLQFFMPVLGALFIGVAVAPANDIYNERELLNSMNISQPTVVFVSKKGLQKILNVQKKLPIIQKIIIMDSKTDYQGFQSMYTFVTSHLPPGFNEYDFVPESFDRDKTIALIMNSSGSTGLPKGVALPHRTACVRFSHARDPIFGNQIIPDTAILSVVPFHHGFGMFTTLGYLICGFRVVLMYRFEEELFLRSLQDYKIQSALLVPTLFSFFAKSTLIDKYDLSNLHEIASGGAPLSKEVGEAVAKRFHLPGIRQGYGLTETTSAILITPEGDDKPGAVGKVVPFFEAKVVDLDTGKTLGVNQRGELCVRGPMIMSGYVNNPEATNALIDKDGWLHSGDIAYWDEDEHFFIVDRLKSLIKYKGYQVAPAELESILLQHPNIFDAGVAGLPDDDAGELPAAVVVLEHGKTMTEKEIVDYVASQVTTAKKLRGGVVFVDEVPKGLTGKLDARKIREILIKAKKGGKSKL
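Purified P. pyralis luciferase, 10 nM final, with Km-level 10 uM D-luciferin and 10 uM ATP in 50 mM Tris acetate pH 7.5, 10 mM Mg acetate, 0.01% Tween-20, 0.05% BSA; 6-point qHTS titration about 60 µM downward; luminescence read.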
ELG1 genotox: genotoxicity induction in ELG1-luciferase HEK293T cells. 330,000 compounds, 1.3% hits. Potency, µM (doses to about 46 µM), without a hit: at the highest dose activity change, positive = activation, actives largely listed as activators. AID 504466. HEK293T ELG1-luciferase reporter, luminescence, 16 h; note: % of control where 0% means no effect; nearly all actives have a fitted effect of over 60% in size
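16 hr compound incubation (37 °C, 5% CO2) of HEK293T cells carrying luciferase-tagged ELG1; luciferase then measured by ONE-Glo luminescence after 30 min at RT.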
SMN2 splice enh: enhancers of SMN2 splice variant expression. 210,000 compounds, 2.8% hits. Potency, µM (doses to about 46.1 µM), for inactives: at the highest dose activity change, positive = activation, usual class: activators. HEK293 SMN2-luciferase splicing reporter, luminescence, 30-36 h; note: % of control where 0% means no effect; nearly all actives have a fitted effect of over 55% in size
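HEK293 cells carry an SMN2 minigene-luciferase reporter in which exon 7 inclusion puts luciferase in frame. Cells were seeded at 2000 cells/well, attached for 10-12 hours, then exposed to compounds for 30-36 hours at 37C before ONE-Glo luminescence.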
KinaseGlo FLuc: blocks Kinase-Glo luciferase, a counter-screen artifact. 200,000 compounds, 0.28% hits. AID 1379. Kinase-Glo luciferase, ATP luminescence, 8 min. Potency, µM (doses to about 38.3 µM), inactives show at the highest dose activity change, negative = inhibition, actives largely listed as inhibitors; note: % is set by controls: 0 for no effect and ±100 for the full control effect; nearly all actives have a fitted effect of over 60% in size
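Inhibition of Kinase-Glo luciferase light generation was assessed at 10 uM ATP in pH 7.2 imidazole buffer, with luminescence measured after eight minutes at ambient temperature.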
Rab9 prom act: activators of Rab9 promoter; Huh7 Rab9 promoter-luciferase reporter, luminescence, 24 h; Potency, µM (top dose mostly 9.22 µM), without a hit: top-dose activation, negative = inhibition, hits mostly activators; 320,000 compounds, 2.8% hits; AID 485297; note: % of control where 0% means no effect; nearly all actives have a fitted effect of over 60% in size
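Promoter activation is measured as luciferase luminescence in Huh7 cells stably transfected with a Rab9 promoter–luciferase construct, following 24 h compound exposure at 37 °C and 10 min reagent incubation at ambient temperature.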
* = called active by the depositor; [ ] = dose if it differs, or a comment. Calls come from the whole dose curve; as a rule, active = well fitted curve in the direction sought with a large enough effect; inconclusive = small, poorly fitted or top-dose-only effect, or another doubt; inactive = no such curve, though single readings can be large; an effect the other way counts as inactive or inconclusive. Potency is the fitted concentration of half-maximal effect.

`O=C(NNc1c(F)c(F)cc(F)c1F)c1cc2ccccc2oc1=O` gave NPC1 promoter act inconclusive, FLuc counter inconclusive, ELG1 genotox inconclusive, SMN2 splice enh 22%, KinaseGlo FLuc -1% and Rab9 prom act 3.2µM*.
Screening COc1ccc(-c2coc3cc(OC(=O)N4CCOCC4)ccc3c2=O)cc1 returned NPC1 promoter act 23%, FLuc counter 24µM*, ELG1 genotox -7% and Rab9 prom act inconclusive.
For Cc1cc(C=C2C(=O)N(C)C(=S)N(C)C2=O)c(C)n1C1CCCC1 the results were NPC1 promoter act 0%, FLuc counter 2.4µM*, ELG1 genotox inconclusive, SMN2 splice enh -14%, KinaseGlo FLuc -4% and Rab9 prom act -9%.
CC(C)(C)C(=O)CP(=O)(O)O was read as SMN2 splice enh 4%[9.22 µM] and KinaseGlo FLuc 1%[7.66 µM].
For COC1C=CC23c4cc5c(cc4CN(CC2O)C3C1)OCO5 (stereo not drawn) the results were SMN2 splice enh -85% and KinaseGlo FLuc -6%.
For CC[C@@]1(O)CC(O)c2c(cc3c(c2O)C(=O)c2c(O)ccc(O)c2C3=O)C1C(=O)OC (stereo partly drawn) the results were SMN2 splice enh -10% and KinaseGlo FLuc -3%.
Screening CN1C(=O)C(=Cc2ccc(N3CCCCCC3)cc2)C(=O)N(C)C1=O returned NPC1 promoter act -3%, FLuc counter 19µM*, ELG1 genotox 0% and Rab9 prom act 0%.
CC(C)CC(=O)C[C@H](O)C(Cl)(Cl)Cl was read as SMN2 splice enh -4%[9.22 µM] and KinaseGlo FLuc -2%[7.66 µM].
Screening CCC1=C(C[C@H]2NCCc3cc(OC)c(OC)cc32)C[C@H]2c3ccccc3CCN2C1 returned SMN2 splice enh -4%[9.22 µM] and KinaseGlo FLuc -2%[7.66 µM].
For O=c1[nH]c(=S)[nH]c(O)c1N=Nc1ccc(S(=O)(=O)N2CCOCC2)cc1 the results were NPC1 promoter act -4%, FLuc counter -16%, ELG1 genotox 3% and Rab9 prom act 3%.
`Nc1c(C(=O)Nc2cccc(Br)c2)sc2nc3c(cc12)N1CCC3CC1` gave FLuc counter 12µM* and SMN2 splice enh -31%.
`O=C1NC(=S)NC(=O)C12C(c1ccc(F)cc1)NC(=S)NC2c1ccc(F)cc1` (stereo not drawn) gave NPC1 promoter act -3%, FLuc counter 1%, ELG1 genotox 0%, SMN2 splice enh 1.6µM*, KinaseGlo FLuc -4% and Rab9 prom act 1%.
COc1cc(/C=C/c2nc3ccccc3c(=O)n2-c2cccc(O)c2)ccc1O was read as NPC1 promoter act -8%, FLuc counter inconclusive, ELG1 genotox 4% and Rab9 prom act 0%.
Screening O=c1[nH]c(=S)[nH]c(O)c1N=Nc1ccc2c(c1)OCCO2 returned NPC1 promoter act inconclusive, FLuc counter 0.85µM*, ELG1 genotox inconclusive and Rab9 prom act 2.5µM*.
CCNC(C)(C)[C@@H](SS)c1ccc(Br)cc1 was read as SMN2 splice enh -10%[9.22 µM] and KinaseGlo FLuc -4%[7.66 µM].
Screening COc1ccc(C(CC(=O)N2CCC3(CC2)OCCO3)NS(=O)(=O)c2ccc(F)cc2)cc1 (stereo not drawn) returned NPC1 promoter act -6%, FLuc counter -1%, ELG1 genotox -3%, SMN2 splice enh -5%, KinaseGlo FLuc -4% and Rab9 prom act 3.5µM*.
C=CCn1c(O)c(C(CC)=Nc2cc(OC)ccc2OC)c(=O)[nH]c1=O was read as NPC1 promoter act -3%, FLuc counter 8%, ELG1 genotox 23µM*, SMN2 splice enh inconclusive, KinaseGlo FLuc 2% and Rab9 prom act 3%.
Screening N#CC(Cl)Cl returned SMN2 splice enh -4%.
For Oc1ccc([C@H](O)C2CCCCN2)cc1O (stereo partly drawn) the results were SMN2 splice enh 11%[9.22 µM] and KinaseGlo FLuc -3%[7.66 µM].
Screening NC(Cc1ccccc1)c1nc2ccccc2[nH]1 (stereo not drawn) returned NPC1 promoter act 18%, FLuc counter inconclusive, ELG1 genotox 10% and Rab9 prom act 13%.
O=c1[nH]c(=S)[nH]c(O)c1N=Nc1ccc2c(c1)OCO2 was read as NPC1 promoter act inconclusive, FLuc counter 4.8µM*, ELG1 genotox inconclusive, SMN2 splice enh 18%, KinaseGlo FLuc inconclusive and Rab9 prom act 2.8µM*.
Screening CCN(CC)c1ncnc2c1ncn2[C@@H]1O[C@@H](COP(=O)(O)OP(=O)(O)C(Br)(Br)P(=O)(O)O)[C@H](O)[C@H]1O returned KinaseGlo FLuc -1%.
`O=C(Nc1ccc(F)cc1)Oc1ccc[nH]c1=O` gave NPC1 promoter act 17%, FLuc counter 19µM*, ELG1 genotox 12% and Rab9 prom act 8%.
For CC(Cc1ccccc1)NC(=O)NC(C)Cc1ccccc1 (stereo not drawn) the results were NPC1 promoter act inconclusive, FLuc counter 13µM*, ELG1 genotox 12µM*, KinaseGlo FLuc 1% and Rab9 prom act 2.8µM*.
COC(=O)[C@@H]1C[C@H]1[C@@H](NP(=O)(c1ccccc1)c1ccccc1)c1ccccc1 was read as NPC1 promoter act -3%, FLuc counter 4%, ELG1 genotox 18µM*, SMN2 splice enh 10µM*, KinaseGlo FLuc 2% and Rab9 prom act -3%.
Screening CC(=O)c1ccc(OC(=O)N(C)c2ccccc2)cc1 returned NPC1 promoter act inconclusive, FLuc counter -18%, ELG1 genotox inconclusive, SMN2 splice enh 16µM*, KinaseGlo FLuc 4% and Rab9 prom act inconclusive.
`O=C(O)C[C@H]1OCC=C2CN3CC[C@@]45C6=CC(=O)C(=O)C([N+](=O)[O-])=C6N[C@H]4[C@H]1[C@H]2C[C@@H]35` gave SMN2 splice enh -15%[9.22 µM] and KinaseGlo FLuc -2%[7.66 µM].
`Cc1cc(SCc2sc(-c3ccc(C(F)(F)F)c(F)c3)nc2C)ccc1OCC(=O)O` gave SMN2 splice enh 17% and KinaseGlo FLuc -4%.
Cc1cc(N=Nc2ccccc2C)ccc1N was read as SMN2 splice enh 14µM*.
O=C(O)[C@H]1C2c3ccccc3C(c3ccccc32)[C@@H]1C(=O)NCC1CC1 was read as SMN2 splice enh -3%[9.22 µM] and KinaseGlo FLuc -2%[7.66 µM].
For O=C(Nc1nccs1)C(Cl)(Cl)Cl the results were NPC1 promoter act -6%, FLuc counter -1%, ELG1 genotox 0%, SMN2 splice enh -7%, KinaseGlo FLuc -2% and Rab9 prom act 3%.

Screening results from PubChem BioAssay.
